From PubChem
KKLEB tox = counter-screen for CF NF-kB inhibitors: cytotoxicity. AID 602141. KKLEB CF airway cells viability, ATPlite luminescence, overnight; stronger effect = lower value; cells stimulated with P. aeruginosa culture filtrate. 360,000 compounds, 0.36% hits. activity change (cytotoxicity), % at 5 µM;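 active means corrected activity change at or below -50% at 5 µM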
TRPM1 prom inh = inhibitors of MITF-driven TRPM1 promoter in melanoma cells. inhibition, % at 12.5 µM. SK-MEL-5 TRPM1 promoter luciferase, 24 h. 330,000 compounds, 0.83% hits;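 active means mean inhibition across replicates of 60% or more, whatever share of single replicates reaches that level; inconclusive means some that reach 60%, reason not given; inactive means mean inhibition across replicates below 60%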
Peg3 prom inh-1 = inhibitors of Peg3 promoter. HeLa PEG-Prom luciferase reporter, luminescence, overnight. inhibition, % at 20 µM. 360,000 compounds, 1.7% hits. AID 588405;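 active means inhibition of at least 50% at 20 µM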
CF NFkB inh = blocks PAF-induced NF-kB reporter in cystic fibrosis cells. inhibition, % at 5 µM. AID 588850. KKLEB NF-kB-GFP reporter, GFP fluorescence overnight. 360,000 compounds, 0.86% hits;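 active means at least 50% inhibition at 5 µM, scaled per plate between neutral and stimulator controls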;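 further: PAF is a Pseudomonas aeruginosa culture filtrate used as stimulus; plate controls were PAF-stimulated DMSO wells for no effect and unstimulated DMSO wells for full effect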
Shn3 3UTR inh = reduces Shn3 3'UTR luciferase signal in osteoblasts. Clone20 osteoblast Shn3 3'UTR firefly luciferase, 24 h. inhibition, % at 12.5 µM. 360,000 compounds, 0.52% hits. AID 588674;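 active means mean inhibition of at least 75% with every replicate also reaching 75%; inconclusive means mean inhibition at least 75% but some replicate below; inactive means mean inhibition below 75%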;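 further: 0% = median of neutral control wells and 100% = pilot-screen positive control compound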
HIF-2a inh = blocks HIF-2a reporter activity; 786-0 RCC cells HIF-2a reporter, luciferase luminescence, overnight; inhibition, % at 18.8 µM; 360,000 compounds, 0.72% hits;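 active means inhibition of the luminescence signal of 40% or more relative to plate controls, in a single-dose primary screen at 18.75 µM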
Peg3 prom inh-2 = confirmation of Peg3 promoter inhibitors | shares compounds with Peg3 prom inh-1 | HeLa PEG-Prom luciferase reporter, luminescence, overnight | inhibition, % at 20 µM | 1,300 compounds, 84% hits | AID 602417;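 active means at 20 µM dose, 40% or more inhibition averaged across four replicates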
* marks the source's active call; other numbers are inactive results. Shown are actives, neighbours in structure and some others; about 2.8% of the full set was active somewhere.

For C[C@]12CC[C@H]3C(CCC4(O)CC(O)CC[C@]34C=O)C1=CC[C@H]2c1ccc(=O)oc1 (stereo not given in full) the results were KKLEB tox -44, TRPM1 prom inh inconclusive, Peg3 prom inh-1 105*, CF NFkB inh 49, Shn3 3UTR inh 7, HIF-2a inh 18 and Peg3 prom inh-2 97*.
Screening COC(=O)C1=C(c2ccc(Cl)c(C(F)(F)F)c2)C[C@@H]2CC[C@H]1N2C(=O)NCc1ccco1 returned KKLEB tox 18, TRPM1 prom inh -6, Peg3 prom inh-1 3, CF NFkB inh 6, Shn3 3UTR inh 15 and HIF-2a inh 11.
`CSCCC(c1nnnn1C1CCCC1)N1CCC(n2c(=O)[nH]c3ccccc32)CC1` (stereo not given) gave KKLEB tox -4, Peg3 prom inh-1 27, CF NFkB inh 1, Shn3 3UTR inh -3 and HIF-2a inh -17.
Screening COc1ccc(CC2C(=O)NC(C)C(=O)N(C)C3C(=O)N(C)C(Cc4ccc(O)c(c4)Oc4ccc(cc4)C3O)C(=O)NC(C)C(=O)NC(C)C(=O)N2C)cc1 (stereo not given) returned KKLEB tox -49, TRPM1 prom inh 104*, Peg3 prom inh-1 96*, CF NFkB inh 82*, HIF-2a inh 87* and Peg3 prom inh-2 98*.
`O=Cc1cn(Cc2ccc(Br)cc2)c2ccccc12` gave KKLEB tox 8, TRPM1 prom inh 20, Peg3 prom inh-1 77*, CF NFkB inh 13, Shn3 3UTR inh 30, HIF-2a inh 13 and Peg3 prom inh-2 74*.
Screening O=C(COC(=O)c1cc(Br)cc(Br)c1O)NC12CC3CC(CC(C3)C1)C2 returned KKLEB tox -17, Peg3 prom inh-1 23, CF NFkB inh 27, Shn3 3UTR inh 8 and HIF-2a inh 2.
Screening COc1ccc(C(=O)NC(=S)N2C[C@H]3C[C@H](C2)c2cccc(=O)n2C3)cc1 returned KKLEB tox -8, Peg3 prom inh-1 -16, CF NFkB inh -9, Shn3 3UTR inh 19 and HIF-2a inh -14.
For N=Cc1c(O)n(-c2ccc(C34CC5CC(CC(C5)C3)C4)cc2)c(=O)[nH]c1=O the results were KKLEB tox -11, TRPM1 prom inh -11, Peg3 prom inh-1 -26, CF NFkB inh 16, Shn3 3UTR inh -2 and HIF-2a inh -12.
Screening NC1=Nc2ccccc2Oc2ccccc21 returned KKLEB tox -10, TRPM1 prom inh 4, Peg3 prom inh-1 -2, CF NFkB inh 9, Shn3 3UTR inh -9 and HIF-2a inh 4.
Screening Cc1c(C(=O)N2CCC3(CC2)OCCO3)sc2ncnc(N3CCN(c4ccccn4)CC3)c12 returned KKLEB tox -4, TRPM1 prom inh 1, Peg3 prom inh-1 72*, CF NFkB inh -7, Shn3 3UTR inh 18, HIF-2a inh -3 and Peg3 prom inh-2 56*.
Screening CNCC(O)c1cc(OCc2ccccc2)c(OCc2ccccc2)cc1F (stereo not given) returned KKLEB tox -8, TRPM1 prom inh -20, Peg3 prom inh-1 98*, CF NFkB inh -9, Shn3 3UTR inh 23, HIF-2a inh -18 and Peg3 prom inh-2 89*.
Screening COc1ccc2c(c1OC)CN1CCc3cc4c(cc3[C@H]1C2)OCO4 returned KKLEB tox 5, TRPM1 prom inh -10, Peg3 prom inh-1 -29, CF NFkB inh -29, Shn3 3UTR inh 19 and HIF-2a inh -34.
For CCOC(=O)C1(c2ccccc2)CCN(CCC(=O)Nc2ccc(OC)cc2)CC1 the results were KKLEB tox -12, Peg3 prom inh-1 0, CF NFkB inh 5, Shn3 3UTR inh -1 and HIF-2a inh 10.
Screening c1ccc(-c2ccc(CN3Cc4ccccc4-n4nncc4C3)cc2)cc1 returned KKLEB tox 10, Peg3 prom inh-1 10, CF NFkB inh -46, Shn3 3UTR inh 83 and HIF-2a inh -10.
`CC(C)(C)n1nnnc1C(CCc1ccccc1)N1CCC(n2c(=O)[nH]c3ccccc32)CC1` (stereo not given) gave KKLEB tox -5, Peg3 prom inh-1 84*, CF NFkB inh -19, Shn3 3UTR inh -4, HIF-2a inh -27 and Peg3 prom inh-2 82*.
NC1CC2CCCCC2CC1(O)c1ccccc1 (stereo not given) was read as KKLEB tox -3, Peg3 prom inh-1 -1, CF NFkB inh 27, Shn3 3UTR inh 23 and HIF-2a inh -3.
For CCN(CC)C(=O)Cn1cc(/C=C2\C(=O)NC(=O)N(c3ccccc3F)C2=O)c2ccccc21 the results were KKLEB tox -4, TRPM1 prom inh 10, Peg3 prom inh-1 58*, CF NFkB inh -33, Shn3 3UTR inh 44, HIF-2a inh 44* and Peg3 prom inh-2 92*.
`CN1C(=O)/C(=C/C=C/c2ccco2)C(=O)NC1=S` gave KKLEB tox -4, TRPM1 prom inh 3, Peg3 prom inh-1 6, CF NFkB inh 15, Shn3 3UTR inh 1 and HIF-2a inh 17.
Screening CNC(=S)N1CCN(CCN=Cc2c(O)n(-c3ccc(C)cc3)c(=S)[nH]c2=O)CC1 returned KKLEB tox 11, TRPM1 prom inh -4, Peg3 prom inh-1 -4, CF NFkB inh -15, Shn3 3UTR inh 12 and HIF-2a inh 1.
O=C(O)c1ccc(-[n+]2c(-c3ccccc3)cc(-c3ccccc3)cc2-c2ccccc2)cc1 was read as KKLEB tox -5, TRPM1 prom inh -9, Peg3 prom inh-1 -21, CF NFkB inh 22, Shn3 3UTR inh 0 and HIF-2a inh -7.
`O=Cc1cn(Cc2cccc(F)c2)c2ccccc12` gave KKLEB tox 4, TRPM1 prom inh 2, Peg3 prom inh-1 85*, CF NFkB inh 11, Shn3 3UTR inh 11, HIF-2a inh 12 and Peg3 prom inh-2 65*.
`O=C1NC(=O)N(Cc2ccccc2)C(=O)/C1=C\C=C\c1ccco1` gave KKLEB tox -51*, TRPM1 prom inh 96*, Peg3 prom inh-1 89*, CF NFkB inh 74*, Shn3 3UTR inh -9, HIF-2a inh 46* and Peg3 prom inh-2 63*.
CN1C(=O)N(C)C(=O)C(NS(=O)(=O)c2ccc(N)cc2)(c2ccccc2)C1=O was read as KKLEB tox -14, TRPM1 prom inh 1, Peg3 prom inh-1 -2, CF NFkB inh 10, Shn3 3UTR inh 0 and HIF-2a inh 1.
Screening O=C1NC(=O)N(Cc2ccco2)C(=O)/C1=C/C=C/c1ccco1 returned KKLEB tox -15, TRPM1 prom inh 95*, Peg3 prom inh-1 63*, CF NFkB inh 78*, Shn3 3UTR inh 34, HIF-2a inh 87* and Peg3 prom inh-2 73*.
`CC1=C(C)CC2(C(=O)NC(=S)NC2=O)C(C)C1` (stereo not given) gave KKLEB tox -7, TRPM1 prom inh -7, Peg3 prom inh-1 -11, CF NFkB inh 8, Shn3 3UTR inh 15 and HIF-2a inh 13.
